Screening data as filed in PubChem.
A selection: hits, their analogues and other compounds. The true share with any hit is near 2.7%.
Pf gametocyte: P. falciparum stage V gametocyte viability inhibition | P. falciparum stage V gametocytes, ATP luminescence, 24 h | inhibition, % at 10.9 µM | 150,000 tested, 0.065% active | AID 743093;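 active = inhibition above the mean plus 3 SD of compounds within the control limits, set per campaign, cut at about 38% in these data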;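 note: 0% = DMSO wells and 100% = medium only without gametocytes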
Mcl1-Noxa inh: disrupts binding of human Mcl-1 to Noxa peptide; Q07820; TR-FRET Mcl-1/Noxa peptide binding, 2 h; inhibition, % at 21.7 µM; 220,000 tested, 1.5% active; AID 1022;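 active = compounds that cut the protein-peptide binding signal by more than 50% relative to plate controls in a single-dose test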;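 note: His-tagged Mcl-1 with rhodamine Noxa BH3 peptide and terbium anti-His antibody; 0% = Mcl-1 plus Noxa peptide wells and 100% = peptide-only wells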
Mcl-1 Bim block: inhibitors of Bim-Mcl-1 interaction, human; Q07820; Bead-based flow cytometry, Bim peptide-Mcl-1 binding; inhibition, % at 10 µM; 190,000 tested, 0.1% active; in the data active = inhibition above about 40%;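 note: 0% = no compound tracer wells and 100% = peptide blocker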
Mcl1-Bid inh: Mcl-1/Bid interaction inhibition; Q07820; TR-FRET Mcl-1/Bid-Dy647 peptide binding, 1536-well; inhibition, % at 21.7 µM; 220,000 tested, 0.97% active; AID 1021;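 active = compounds that cut the binding signal by more than half at the single screening dose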;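 note: His-tagged Mcl-1 with europium anti-His antibody binding Bid BH3 peptide; 0% = Mcl-1 plus peptide wells and 100% = peptide-only wells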
14-3-3 Bad inh: disrupts binding of bovine 14-3-3 zeta to phospho-Bad peptide | P63103 | TR-FRET 14-3-3zeta/Dy647-pBad peptide displacement, 1 h | inhibition, % at 21.7 µM | 220,000 tested, 0.71% active | AID 781;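 active = inhibition above about 70%, limit read from the data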;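 note: 0% = full 14-3-3 plus peptide FRET controls and 100% = background without 14-3-3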
eIF4E-4G inh: inhibitors of eIF4E and eIF4G interaction in translation initiation; AID 782; P63073+Q04637; TR-FRET eIF4E-eIF4GI(517-606) binding, 2 h; inhibition, % at 21.7 µM; 220,000 tested, 0.37% active;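 active = inhibition above about 30%, limit read from the data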;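 note: 0% = full FRET control wells and 100% = background wells lacking eIF4GI fragment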
Target sequence (P63073 whole entry, looked up, the tested form may be a part): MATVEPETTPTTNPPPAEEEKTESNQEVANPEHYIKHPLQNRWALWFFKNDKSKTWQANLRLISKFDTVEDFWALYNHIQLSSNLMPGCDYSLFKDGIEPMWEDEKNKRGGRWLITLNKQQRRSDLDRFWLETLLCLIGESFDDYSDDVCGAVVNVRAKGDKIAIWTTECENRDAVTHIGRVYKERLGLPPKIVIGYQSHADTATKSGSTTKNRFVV
Target sequence (Q04637 whole entry, looked up, the tested form may be a part): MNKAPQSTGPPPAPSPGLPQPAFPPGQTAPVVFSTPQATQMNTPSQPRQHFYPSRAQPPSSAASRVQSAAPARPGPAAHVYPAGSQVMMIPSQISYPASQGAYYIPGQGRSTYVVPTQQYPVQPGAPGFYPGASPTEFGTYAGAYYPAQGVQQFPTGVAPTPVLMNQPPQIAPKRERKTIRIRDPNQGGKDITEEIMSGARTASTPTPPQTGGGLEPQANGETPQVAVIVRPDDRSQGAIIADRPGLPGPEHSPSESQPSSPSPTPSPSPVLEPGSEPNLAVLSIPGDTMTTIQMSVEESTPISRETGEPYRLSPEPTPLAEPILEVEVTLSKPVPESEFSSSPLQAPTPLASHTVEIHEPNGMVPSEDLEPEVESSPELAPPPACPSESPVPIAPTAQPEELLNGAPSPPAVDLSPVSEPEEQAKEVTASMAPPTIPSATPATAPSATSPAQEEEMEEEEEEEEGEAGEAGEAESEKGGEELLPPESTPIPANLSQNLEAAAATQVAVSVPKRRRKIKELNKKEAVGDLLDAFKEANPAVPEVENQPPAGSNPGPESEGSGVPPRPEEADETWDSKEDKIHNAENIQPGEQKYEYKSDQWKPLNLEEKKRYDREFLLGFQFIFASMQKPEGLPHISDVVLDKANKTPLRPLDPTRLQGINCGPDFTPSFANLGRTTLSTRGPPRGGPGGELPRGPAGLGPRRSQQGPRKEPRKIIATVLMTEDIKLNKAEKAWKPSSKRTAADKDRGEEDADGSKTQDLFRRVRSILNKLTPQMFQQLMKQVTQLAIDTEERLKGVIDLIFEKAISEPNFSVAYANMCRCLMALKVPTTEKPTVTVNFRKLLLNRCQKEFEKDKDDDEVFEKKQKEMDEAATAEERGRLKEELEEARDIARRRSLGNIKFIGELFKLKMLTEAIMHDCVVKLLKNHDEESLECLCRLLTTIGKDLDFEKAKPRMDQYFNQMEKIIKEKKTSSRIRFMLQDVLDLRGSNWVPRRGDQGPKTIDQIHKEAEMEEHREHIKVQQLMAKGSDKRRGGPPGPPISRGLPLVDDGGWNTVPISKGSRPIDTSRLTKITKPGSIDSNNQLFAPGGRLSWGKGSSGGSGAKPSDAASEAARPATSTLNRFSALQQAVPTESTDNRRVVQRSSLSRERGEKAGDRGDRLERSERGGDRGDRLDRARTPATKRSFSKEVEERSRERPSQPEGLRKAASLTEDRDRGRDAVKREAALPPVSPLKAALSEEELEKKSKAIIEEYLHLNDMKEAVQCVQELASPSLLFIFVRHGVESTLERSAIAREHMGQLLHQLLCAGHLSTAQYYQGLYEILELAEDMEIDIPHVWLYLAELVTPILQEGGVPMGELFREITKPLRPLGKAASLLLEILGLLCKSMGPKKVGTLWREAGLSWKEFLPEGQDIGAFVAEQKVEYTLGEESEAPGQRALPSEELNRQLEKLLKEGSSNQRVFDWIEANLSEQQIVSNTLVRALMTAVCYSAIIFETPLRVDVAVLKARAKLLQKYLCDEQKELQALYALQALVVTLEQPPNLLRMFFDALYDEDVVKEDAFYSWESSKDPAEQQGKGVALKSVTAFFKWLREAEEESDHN
Active calls of the source: *; / = no result given; [ ] = another dose, or the depositor's remark.

SMILES | Pf gametocyte | Mcl1-Noxa inh | Mcl-1 Bim block | Mcl1-Bid inh | 14-3-3 Bad inh | eIF4E-4G inh
COCCn1c(-c2ccco2)csc1=Nc1cccnc1 | / | 25.0 | 4.0 | -28.9 | 58.5 | -5.8
O=C(Nc1ccc(N2CCOCC2)cc1)Nc1ccc(Cl)c(Cl)c1 | / | 81.8* | -131.0 | -21.2 | -10.5 | 6.7
Clc1ccc(/C=N/Nc2ncnc3nc[nH]c23)cc1 | 5.0 | 25.2 | / | 11.3 | 3.2 | 66.0*
Cc1ccc(N=Cc2cc(Cc3ccccc3Cl)cc([N+](=O)[O-])c2O)c(O)c1 | / | 49.7 | -3.0 | -70.2 | 37.2 | 10.4
Cc1[nH]c(=O)[nH]c(=O)c1S(=O)(=O)Nc1ccc(S(N)(=O)=O)cc1 | 10.9 | / | / | / | / | /
CC1CCCC(NC2CCCCNC2=O)C1 (configuration not stated) | 14.1 | -10.8 | 2.0 | 83.1* | 10.6 | 1.8
CN(C)c1ccc(/C=N/NC(=O)c2cc(-c3ccc4c(c3)OCO4)n[nH]2)cc1 | -1.9 | 59.8* | / | 1.3 | 1.1 | 2.5
CC1CCCN(c2nc(N(C)c3ccccc3)nc(N)c2[N+](=O)[O-])C1 (configuration not stated) | 5.1 | 4.8 | / | -1.1 | 0.2 | 0.4
C=CCn1c(-c2cc(Cl)ccc2OC)n[nH]c1=S | -25.5 | 12.5 | -6.0 | -10.6 | 11.5 | 1.4
CC(=O)OC(C(=O)N1CCOCC1)c1c(F)cccc1F (configuration not stated) | 7.9 | 9.2 | -3.0 | 5.6 | -5.1 | -2.8
O=C(NCc1cccs1)C1CCCN(c2nc3ccccc3o2)C1 (configuration not stated) | / | -7.4 | 5.0 | -6.3 | -7.6 | -5.7
COc1ccc(NC(=O)CC2SC3=NCCN3C2=O)cc1 (configuration not stated) | 5.2 | 10.3 | 0.0 | -8.7 | -8.2 | -1.4
Cc1ccc(C(=O)N2CCCC(c3nc4c(nnn4Cc4ccccc4)c(=O)[nH]3)C2)cc1 (configuration not stated) | / | 18.1 | 0.0 | 7.0 | 3.5 | -0.9
CC(=O)Nc1ccc(S(=O)(=O)N2c3ccccc3NC(=O)CC2C)c(Cl)c1 (configuration not stated) | 8.2 | -15.2 | / | -20.4 | 0.8 | 5.4
Cc1ccc(S(=O)(=O)N2CCc3ccccc3C2CC(=O)O)cc1 (configuration not stated) | -8.9 | 12.2 | / | 12.8 | 6.2 | 1.4
CC(=O)Nc1ccc(N=Cc2c(O)c(C(=O)Nc3ccccc3)cc3ccccc23)cc1 | -15.3 | 84.4* | -2.0 | 70.6* | 49.2 | 30.0*
COCCNC(=O)NC12CC3(C)CC(C)(CC(C)(C3)C1)C2 | -26.4 | 5.1 | 0.0 | -21.0 | -0.5 | 1.9
CC(=O)Oc1ccc(N2C(=O)C3C4C=CC(CO)(O4)C3C2=O)cc1 (configuration not stated) | -2.6 | 25.1 | 0.0 | -4.3 | 11.5 | 19.6
COC(=O)c1sc2cc([N+](=O)[O-])cc(SCC(C)C)c2c1N | 13.2 | 38.1 | -5.0 | -10.3 | -8.6 | 1.4
Cc1cccc(NCC(=O)c2c(N)n(C)c(=O)n(C)c2=O)c1C | 6.1 | 31.1 | -2.0 | -64.8 | -6.5 | -2.5
COc1ccc(OCC(O)CNC(=O)/C=C/c2cccc([N+](=O)[O-])c2)cc1 (configuration not stated) | -12.6 | -0.1 | 0.0 | -4.6 | -3.7 | -1.9
CC(C)C(NC(=O)c1ccc(F)cc1)C(=O)Nc1cccnc1 (configuration not stated) | -24.0 | 8.8 | -5.0 | -3.8 | 0.1 | 1.2
COc1ccc([N+](=O)[O-])cc1NC(=S)NC(C)=O | -7.3 | 14.7 | 3.0 | -5.9 | -3.3 | -7.8
c1coc(-c2nc3ccccc3nc2-c2ccco2)c1 | / | 84.8* | 9.0 | -39.0 | / | /
O=C(CC1NCCNC1=O)Nc1cccc([N+](=O)[O-])c1 (configuration not stated) | / | 14.6 | 58.0* | -23.2 | 3.2 | -3.9
SMILES | Pf gametocyte | Mcl1-Noxa inh | Mcl-1 Bim block | Mcl1-Bid inh | 14-3-3 Bad inh | eIF4E-4G inh
CC(C)CNC(=O)c1cccc(NC(=O)c2ccc(Cl)c([N+](=O)[O-])c2)c1 | 16.7 | 4.6 | 45.0* | -14.5 | -1.6 | 10.3
COc1ccc2c(c1)nc(SCC(=O)c1ccc(Br)s1)n2C | / | 19.7 | -1.0 | -0.1 | 84.0* | -4.2
O=CN1CCN(C(C(=O)NC2CCCCC2)c2ccc(Cl)cc2)CC1 (configuration not stated) | -9.2 | / | / | / | / | /
Clc1ccc(Cl)c(-c2nn3c(COc4ccccc4)nnc3s2)c1 | 10.8 | -0.7 | 3.0 | 16.7 | 7.0 | 33.6*[fluorescence artefact?]
CN(C)CCCCOc1ccccc1-c1ccccc1 | 3.6 | 25.3 | -3.0 | 73.0* | 67.8 | 2.1
COc1cccc(CCc2nnc(CCC(=O)N3CCN(Cc4ccccn4)CC3)o2)c1 | 11.1 | 6.9 | -1.0 | -19.6 | -2.2 | 0.9
O=C(CNC(=O)c1ccccc1F)OCc1nc2ccccc2s1 | -13.2 | -6.8 | 1.0 | -7.7 | 2.4 | 2.8
